High-throughput results from PubChem.
A selection: hits, their analogues and other compounds. The true share with any hit is near 1.8%.
GCN5L2 inh = blocks human GCN5L2 histone acetyltransferase; Potency, µM (series often up to 58.9 µM), hits mostly inhibitors; Q92830; AID 504327; GCN5L2 HAT assay, ThioGlo1 CoA-SH fluorescence; actives 0.21% (n = 390,000)
Target sequence (Q92830 whole entry, looked up): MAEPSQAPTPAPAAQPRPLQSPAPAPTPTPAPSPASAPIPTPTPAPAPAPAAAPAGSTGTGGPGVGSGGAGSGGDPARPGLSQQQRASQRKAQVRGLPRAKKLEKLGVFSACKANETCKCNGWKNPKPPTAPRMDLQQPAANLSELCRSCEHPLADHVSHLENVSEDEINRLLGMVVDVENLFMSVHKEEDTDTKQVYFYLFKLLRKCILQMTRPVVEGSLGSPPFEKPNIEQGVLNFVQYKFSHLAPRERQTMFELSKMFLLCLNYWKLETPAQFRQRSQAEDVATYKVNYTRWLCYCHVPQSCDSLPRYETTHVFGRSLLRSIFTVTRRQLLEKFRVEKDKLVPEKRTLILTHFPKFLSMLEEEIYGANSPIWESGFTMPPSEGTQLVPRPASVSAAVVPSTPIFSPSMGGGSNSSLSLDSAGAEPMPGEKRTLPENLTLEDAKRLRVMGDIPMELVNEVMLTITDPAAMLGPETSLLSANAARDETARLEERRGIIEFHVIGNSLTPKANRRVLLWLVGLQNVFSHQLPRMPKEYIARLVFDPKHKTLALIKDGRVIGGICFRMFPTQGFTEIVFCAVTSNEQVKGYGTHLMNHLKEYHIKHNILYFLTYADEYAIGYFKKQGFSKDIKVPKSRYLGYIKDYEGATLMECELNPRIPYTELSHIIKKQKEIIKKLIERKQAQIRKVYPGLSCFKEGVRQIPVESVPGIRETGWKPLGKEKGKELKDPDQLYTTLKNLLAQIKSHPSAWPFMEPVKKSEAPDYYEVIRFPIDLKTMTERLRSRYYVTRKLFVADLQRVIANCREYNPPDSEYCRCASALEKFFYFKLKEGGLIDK
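Fluorescence readout, Ex340nm/Em540nm: ThioGlo1 (50uM final) reacts with free CoA thiol released as 20nM GCN5L2 acetylates H3(1-25) peptide (75uM) using acetyl-CoA (70uM). Compound and enzyme sat 15 min beforehand; 20 min room-temperature reaction.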
VDR inhibitor = inhibitors of human vitamin D receptor; Potency, µM, most hits filed as inhibitors; actives 0.93% (n = 400,000); P11473; VDR-SRC2-3 peptide fluorescence polarization, 2 h; AID 504847
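Signal is fluorescence polarization, reporting how far test compounds block the interaction of VDR with the SRC2-3 coregulator peptide after a 2 h room-temperature incubation.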
TrxR1 inh = rat TrxR1 inhibition. O89049. recombinant rTrxR1, NADPH fluorescence consumption, selenite substrate. Potency, µM (highest dose often 114 µM), hits mostly inhibitors. actives 1% (n = 390,000). AID 588453; note: nearly all actives have a fitted effect of over 65% in size
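Rat TrxR1 (90 nM in the dispensed reagent) was pre-reduced with 400 uM NADPH for 5 min at room temperature, then incubated with compound for 15 min. After 400 uM selenite was added, NADPH fluorescence (Ex 340/Em 450 nm) was followed for 8 min.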
TrxR1 substrate = rat thioredoxin reductase 1 substrate activity; Potency, µM (top dose mostly 114 µM); O89049; actives 0.01% (n = 390,000); AID 588456; purified TrxR1 substrate turnover, NADPH consumption readout; note: nearly all actives have a fitted effect of over 50% in size
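Rat TrxR1, dispensed at 90 nM, was prereduced with 400 uM NADPH (final) for 5 min at ~22 deg C, then incubated with compound 15 min before 400 uM selenite. A first-read NADPH fluorescence drop versus no-compound background flagged substrates.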
USP1 UbRho = blocks human USP1/UAF1 cleavage of Ub-Rhodamine | actives 50% (n = 50) | Ub-Rhodamine cleavage, fluorescence kinetic read | shares compounds with VDR inhibitor | Potency, µM (doses to about 56.8 µM), most hits filed as inhibitors | AID 540327
VDR inh confirm = inhibits human vitamin D receptor, primary hit validation; shares compounds with VDR inhibitor; VDR-coactivator inhibition assay, qHTS confirmation; Potency, µM, hits mostly inhibitors; actives 89% (n = 840)
VDR FP = confirmation of human VDR-coactivator binding inhibitors, fluorescein label; shares compounds with VDR inhibitor; VDR-coactivator binding, fluorescein fluorescence polarization; Potency, µM (doses to about 57.1 µM), actives largely listed as inhibitors; actives 48% (n = 840); AID 602200
VDR bla = confirmation of human vitamin D receptor inhibitors in reporter cells | actives 23% (n = 840) | shares compounds with VDR inhibitor | VDR beta-lactamase reporter cells, FRET ratio; cells co-treated with VDR agonist LG190178 | AID 602202 | Potency, µM (highest dose often 46.1 µM), most hits filed as inhibitors
VDR cytotox = cytotoxic in counter-screen for VDR inhibitors; shares compounds with VDR inhibitor; cytotoxicity counter-screen, cell viability, qHTS; Potency, µM (top dose mostly 48.3 µM), actives largely listed as cytotoxic; actives 18% (n = 840); AID 602204; note: nearly all actives have a fitted effect of over 75% in size
A number is an active result; i = inactive; ? = inconclusive; nt = not tested or not shown; ! = not active in a repeat; [ ] = another dose, or the depositor's remark. Calls come from the whole dose curve; as a rule, active = well fitted curve in the direction sought with a large enough effect; inconclusive = small, poorly fitted or top-dose-only effect, or another doubt; inactive = no such curve, though single readings can be large; an effect the other way counts as inactive or inconclusive.

SMILES | GCN5L2 inh | VDR inhibitor | TrxR1 inh | TrxR1 substrate | VDR inh confirm | VDR FP | VDR bla | VDR cytotox | others
CC1=NNC(=O)/C1=C\c1cn(-c2ccccc2)nc1-c1ccc(F)cc1 | i | 45µM | i | i | 7.5 | ? | 15µM | 7.3µM
CC1=C(C#N)C(=O)NC(=O)/C1=C\c1ccc(-c2cc(C)c(C)cc2[N+](=O)[O-])o1 | ? | 25µM | 14µM | i | 10 | 8.9µM | i | i
CCn1nc(C)cc1-c1nnc(Sc2ncc([N+](=O)[O-])s2)n1C | i | 7.9µM | 0.35µM | i | 4.7 | 3.5µM | 3.7µM | ?
CC(C)(C)c1ccc(C(=O)CC(Sc2ccc(Cl)cc2)C(=O)O)cc1 (configuration not stated) | i | 10µM | 56µM | i | 11 | 3.2µM | i | ?
CN1C(=O)/C(=C/c2cccc([N+](=O)[O-])c2)C(=O)N1c1ccccc1 | i | 32µM | ? | i | 13 | ? | i | i
COc1cccc(OCc2cc(C3Nc4ccccc4C(=O)N3Cc3ccco3)ccc2OC)c1 (configuration not stated) | i | i | ? | i | nt | nt | nt | nt
CCOC(=O)/C(=C/c1ccc(OC(F)F)cc1)C1=Nn2c(nnc2-c2ccc(Cl)cc2)SC1 | nt | 8.9µM | i | i | 3.4 | 3.5µM | ? | 21µM
O=C(Cc1ccc(-c2ccccc2)cc1)NO | nt | nt | i | i | nt | nt | nt | nt
Clc1ccc(Cl)c(-c2nn3c(COc4ccccc4)nnc3s2)c1 | i | ? | i | i | 11 | 7.1µM | i | i
COc1cccc(C2C3=C(CCCC3=O)NC3=C2C(=O)c2ccccc23)c1 (configuration not stated) | i | nt | nt | nt | nt | nt | nt | nt
CCOc1ccc(/C=C/C(=O)c2c(O)c3ccccc3oc2=O)cc1 | i | 8.9µM | i | i | 8.4 | i | i | ?
COc1ccc(CCNC(=O)c2ccc(CN3CCC(Cc4ccccc4)CC3)cc2)cc1 | i | i | i | i | nt | nt | nt | nt
CCOC(=O)c1ccc(-n2c(C)ccc2C)cc1 | i | i | i | i | nt | nt | nt | nt
N=c1ccn2c(n1)OC1C(O)[C@@H](CO)O[C@H]12 (some centres not stated) | nt | i | i | i[0.457 µM] | nt | nt | nt | nt
CC(C)(C)C1C/C(=C/c2ccccn2)C(=O)/C(=C/c2ccccn2)C1 (configuration not stated) | i | ? | 35µM | i | 2.5 | 2µM | 1µM | 12µM
CCS(=O)(=O)c1ncc(Cl)c(C(=O)Nc2ccc(S(=O)(=O)N3CCCC(C)C3)cc2)n1 (configuration not stated) | i | ? | 2.51µM | i | 5.01 | 2.82µM | 10.3µM | 9.47µM
COc1ccc(CNC(=O)c2ccc3c(c2)N(Cc2ccccc2C)C(=O)c2ccccc2S3=O)cc1 (configuration not stated) | i | i | i | i | nt | nt | nt | nt
CCS(=O)(=O)c1oc(-c2ccc(F)cc2)nc1S(=O)(=O)c1ccccc1 | i | 20µM | 0.5µM | i | 4.5 | 4µM | 5.8µM | 9.5µM
CCOc1cc(/C=C2\CN(C)C/C(=C\c3ccc(O)c(OCC)c3)C2=O)ccc1O | i | ? | 56µM | i | 18 | ? | 2.9µM | 27µM
Nc1c(N2CCCC2)cc(Cl)c2nonc12 | i | ? | 25µM | i | 5 | 2.8µM | i | i
CCOC(=O)/C(=C\c1ccc(OC(F)F)cc1)C1=Nn2c(nnc2-c2ccc(Cl)cc2)SC1 | i | 16µM | i | i | 6 | ? | 16µM | 13µM
Cc1cccc(/C=C/C(=O)c2ccc([N+](=O)[O-])o2)c1 | ? | 8.9µM | 1.3µM | i | 1.1 | 1.3µM | 5.2µM | ?
CC(=O)N1CCC[C@@]2(CCN(Cc3ccccc3)C2)C1 | i | i | nt | nt | nt | nt | nt | nt
CCOc1ccc(NC(=O)CSc2nc(N)c(-c3ccccc3)c(=O)[nH]2)cc1 | i | i | i | i | nt | nt | nt | nt
O=C(NC1CCCC1)c1ccc2nc(-c3ccco3)c(-c3ccco3)nc2c1 | i | ? | 3.2µM | i | 10 | 3.2µM | i | i
SMILES | GCN5L2 inh | VDR inhibitor | TrxR1 inh | TrxR1 substrate | VDR inh confirm | VDR FP | VDR bla | VDR cytotox | others
CCOC(=O)C1C(=O)NC(SCC(=O)Nc2nccs2)=C(C#N)C1c1ccccc1OCC (configuration not stated) | i | 35µM | ? | i | 12 | ? | i | ?
CCCCS(=O)(=O)/C=C\C1C2C=CC(C2)C1S(=O)(=O)CCCC (configuration not stated) | i | i | i | i | nt | nt | nt | nt
COc1cc(/C=C2/C(=O)ON=C2C)cc(Cl)c1O | i | 89µM | i | i | 27 | i | i | i
C1=Nc2ccccc2/C1=C/c1ccccc1 | nt | nt | i | i | nt | nt | nt | nt
Cc1cc2c(cc1Cl)N(C(=O)Nc1ccc(Oc3cccnc3C)nc1)CC2 | i | i | ? | i | nt | nt | nt | nt | USP1 UbRho=?
O=C1NN(c2ccccc2)C(=O)/C1=C/c1ccc(Sc2ccc(Cl)cc2)o1 | nt | 79µM | i | i | ? | ? | i | nt
CCN(CC)c1ccc(NC(=O)CSc2nc(-c3cccs3)cc(C(F)(F)F)n2)cc1 | i | i | i | i | nt | nt | nt | nt
O=C(Cc1ccccc1Cl)NC1(O)C(=O)c2ccccc2C1=O | i | 50µM | i | i | 11 | i | i | i
COc1ccc(C(=O)Oc2ccc(C(=S)N3CCOCC3)cc2)cc1 | i | 70.8µM | i | i | 26.7 | 25.1µM | i | i
CC(C)Oc1ccc(C(=O)CCN2CCCCC2)cc1 | i | ? | ? | i | 7.08 | 3.16µM | ? | i
O=C(O)CN1C(=O)/C(=C\C(Br)=C\c2ccccc2)SC1=S | i | 35µM | i | i | ? | i | ? | ?
CC(=O)N(C1=C(Cl)C(=O)c2ccccc2C1=O)C1CCCCC1 | 32µM | 14µM | ? | i | 12 | 14µM | 5.8µM | ?
CCCOc1ccc(/C=C2/C(=O)ON=C2C)cc1Cl | i | 18µM | ? | i | 7.5 | ? | i | i
COc1ccc(Cl)cc1C(Nc1cccnc1)c1ccc2cccnc2c1O (configuration not stated) | i | 20µM | 4µM | i | 21 | ? | i | i
COC(=O)c1c(NC(=O)CCCOc2cccc(C)c2)sc2c1C(C(=O)OC)CC2 (configuration not stated) | ? | ? | i | i | nt | nt | nt | nt
c1ccc(OCc2nnc3sc(-c4cccs4)nn23)cc1 | i | ? | i | i | nt | nt | nt | nt
Cc1nnnn1/C(=C\c1ccccc1)C(=O)OCC(=O)NC1CCCCC1 | i | ? | ? | i | nt | nt | nt | nt
CCOc1ccc(OCC)c(Nc2nc3ccc(C(=O)c4ccccc4)cc3n3cnnc23)c1 | i | i | i | i | nt | nt | nt | nt
